The list is not random: actives were taken first. Their share in the collection is about 3.4%.
GPR151 ag: human GPR151 activation | Q8TDV0 | PathHunter beta-arrestin GPR151 cells, luminescence | activation, % at 11.2 µM | actives 1% (n = 650,000); in the data active = activation above about 4.9%;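 also: 0% = median of compound wells and 100% = cells with positive control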
TEAD-YAP inh: TEAD-YAP interaction inhibition | HEK-TIYL cells, TEAD-Gal4/YAP UAS-luciferase luminescence | inhibition, % at 9.12 µM | actives 1.4% (n = 640,000); in the data active = inhibition above about 32%;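 also: 0% = median of test compound wells and 100% = reference inhibitor wells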
FBW7 activator: human FBW7 E3 ligase activation, primary screen; normalized activity (activation), % at 26.1 µM; AlphaScreen FBW7–phospho-cyclin E peptide binding, activator screen; actives 0.13% (n = 650,000); in the data active = normalized activity above about 1.9%;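 also: purified mutant Fbw7 with reduced substrate affinity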
MITF inh: blocks human microphthalmia-associated transcription factor; AlphaScreen MITF homodimerization, bead proximity signal; inhibition, % at 2.6 µM; actives 0.91% (n = 650,000); in the data active = inhibition above about 50%;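 also: 0% = vehicle wells with protein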
GPR151 confirm: confirmation of human GPR151 activators | shares compounds with GPR151 ag | activation, % at 11.2 µM | AID 1508609 | 6,700 tested, under 10 active | GPR151 PathHunter beta-arrestin cells, luminescence, 90 min; % of EA-reagent control over plate median;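 active = mean percent activation across replicates above the confirmation screen cutoff of 4.91%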
GPR119 counter: GPR119 activation, counter-screen for GPR151 activators; shares compounds with GPR151 ag; AID 1508611; GPR119 PathHunter beta-arrestin cells, luminescence, 90 min; 0 = compound-well median, 100 = enzyme-acceptor control; actives 0.3% (n = 6,700); activation, % at 11.2 µM;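 active = mean percent activation in the counterscreen above 29.09%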;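 also: counterscreen on off-target GPR119 to flag nonselective hits from the GPR151 activator screen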
Target sequence (Q8TDV5 whole entry, looked up): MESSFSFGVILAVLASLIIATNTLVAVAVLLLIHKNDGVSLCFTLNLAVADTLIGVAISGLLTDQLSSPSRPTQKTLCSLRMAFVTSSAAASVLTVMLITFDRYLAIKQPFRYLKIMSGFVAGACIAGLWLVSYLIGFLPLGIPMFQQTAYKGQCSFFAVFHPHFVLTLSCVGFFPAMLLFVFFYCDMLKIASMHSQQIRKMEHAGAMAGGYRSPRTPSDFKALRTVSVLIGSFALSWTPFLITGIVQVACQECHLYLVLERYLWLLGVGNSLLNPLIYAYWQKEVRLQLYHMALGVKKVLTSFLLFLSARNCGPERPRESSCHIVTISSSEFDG
* hit, by the source's call; . = no result shown; ! = repeats disagree.

SMILES	GPR151 ag	TEAD-YAP inh	FBW7 activator	MITF inh	GPR151 confirm	GPR119 counter
CCCn1cc(SCC(=O)Nc2ccc(OCC)cc2)c2ccccc21	0	20	0	-11	.	.
COC(=O)C1=C(C)N(CCc2ccccc2)C(=O)/C1=C\c1ccccc1F	0	-13	0	-7	.	.
COc1cc(CN2CCN(S(=O)(=O)c3ccccc3)CC2)ccc1OCc1ccccc1	1	6	0	36	.	.
CNc1ccccc1P(=O)(O)O	6.3*	4	0	-3	1	-1
COc1cccc(CC2(CO)CCN(C(=O)CN3CCCC(c4ccccc4)C3)CC2)c1 (centres undefined)	5.2*	0	0	7	0	5
CCOc1ccc(N2CCN(CCNC(=O)Nc3cccc(Cl)c3)CC2)cc1	5.5*	-1	0	21	0	4
O=S(=O)(c1ccc(N2CCCC(C(F)(F)F)C2)nc1)N1CCCC1 (centres undefined)	5.8*	-4	0	-2	0	3
O=C(Cc1c[nH]c2ccccc12)Nc1ccc(F)c([N+](=O)[O-])c1	-1	-5	0	-4	.	.
COCCOC(=O)C1=C(C)Nc2ncnn2C1c1cccc(OC)c1 (centres undefined)	5.8*	12	0	4	0	-6
CCOC(=O)c1ccccc1NC(=O)CN1c2cccc3cccc(c23)S1(=O)=O	1	-8	0	8	.	.
Cc1cccc(OCC(=O)Nc2cccc(O)c2)c1	5.9*	-18	0	-10	0	-9
O=C(Nc1nnc(-c2ccco2)o1)c1nc2ccccc2s1	4.9*	-31	0	4	0	-1
COc1cc(/C=N\NC(=O)COc2ccc(C)cc2C)cc(OC)c1O	0	-8	0	6	.	.
CCS(=O)(=O)N1CCN(Cc2ccc(OC)c(Br)c2)CC1	1	7	0	44	.	.
Cc1cccc(NC(c2cccc(O)c2)c2ccc3ccc(C)nc3c2O)n1 (centres undefined)	0	11	0	17	.	.
CN(C)c1cccc2c(S(=O)(=O)Nc3nccnc3-c3ccc(C=O)cc3)cccc12	5.9*	2	0	2	2	-7
OC(CN1CCOCC1)Cn1cnc2c(SCc3ccccc3)ncnc21 (centres undefined)	6.0*	0	0	9	1	0
COc1ccc(/C=N/NC(=O)COc2ccc(Cl)cc2Cl)cc1O	9.4*	4	0	2	0	-1
Nc1nc(SCC(=O)NCc2ccccc2)nc2sc3c(c12)CCC3	-1	-3	0	-2	.	.
CCc1cc2c(SCC(=O)c3cccs3)ncnc2s1	5.1*	-15	0	8	-1	-13
O=C(NC1CC1)c1cccc(Nc2ccc(-n3ccnc3)cc2)c1	6.2*	-1	0	7	1	-3
Cc1ccc(-n2c(C)c3c(C)nnc(C)c3c2C)cc1N	5.3*	-5	0	-4	1	-3
COc1cc(NC(=O)c2ccnc(N3CCN(c4ccccn4)CC3)c2)cc(OC)c1OC	0	14	0	4	.	.
COc1ccc(N=C2SC(CC(=O)Nc3ccccc3)C(=O)N2CCN(C)C)cc1 (centres undefined)	0	3	0	18	.	.
CCc1cccc(C)c1NC(=S)NN	6.2*	7	0	16	-1	-10
SMILES	GPR151 ag	TEAD-YAP inh	FBW7 activator	MITF inh	GPR151 confirm	GPR119 counter
[Zn+2].c1ccc2c(c1)-c1nc-2nc2[n-]c(nc3nc(nc4[n-]c(n1)c1ccccc41)-c1ccccc1-3)c1ccccc21	11*	9	1	2	0	-3
Cc1ccc(NC(=O)CSc2nc3c(c(=O)n2C)SCC3)c(C)c1	7.4*	25	0	5	0	6
COc1cc(CO)cc(Cl)c1OCc1ccccc1C#N	6.7*	1	0	3	0	-7
O=C(O)CC(NC(=O)C12CC3CC(CC(C3)C1)C2)c1cccc([N+](=O)[O-])c1 (centres undefined)	6.0*	-13	0	-4	0	0
COCCNC(=O)/C(C#N)=C/c1cc(Br)ccc1OC	2	3	0	10	.	.
O=c1c(O)c(-c2ccc(O)c(O)c2)oc2cc(O)ccc12	-2	-24	0	23	.	.
